Laboratory results as given in PubChem BioAssay (NCI).
The panel holds about 83,000 compounds, 20% with a hit somewhere; the sample as a whole holds those more often.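 How to read the values: 0–100, growth inhibition (40 = 60% inhibited); 0, no net growth; -100 to 0, cell death (-40 = 40% of starting cells died; -100 = all dead).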 A number with no mark means an inactive call. The source made the active and inactive calls. How the source made its calls: active means growth percent below 10; inactive means the rest.

How the values were obtained:
Assay in all cases: NCI-60 one-dose screen, 48 h (100 = growth as untreated, 0 = no growth, -100 = all killed)
Conditions in all cases: 10 µM unless noted
T-47D breast = system: T-47D breast
BT-549 breast = system: BT-549 breast
MDA-MB-435 melanoma = system: MDA-MB-435 melanoma
SW-620 colon = system: SW-620 colon
HCT-116 colon = system: HCT-116 colon
KM12 colon = system: KM12 colon
MCF7 breast = system: MCF7 breast
HCC-2998 colon = system: HCC-2998 colon

Row | Structure (SMILES) | growth (T-47D breast) | growth (BT-549 breast) | growth (MDA-MB-435 melanoma) | growth (SW-620 colon) | growth (HCT-116 colon) | growth (KM12 colon) | growth (MCF7 breast) | growth (HCC-2998 colon)
1 | Cc1cc(O)c2cc3c(O)c(O)ccc3cc2c1 | 104% | 109% | 123% | 114% | 102% | 108% |  | 
2 | COc1ccc(-c2nc3ccccc3n3cccc23)cc1 | 107% | 95.4% | 126% | 101% | 92% | 99% |  | 
3 | COc1cc(/C=C/c2cc(/C=C/c3ccc(O)c(OC)c3)n(C(=O)Nc3ccc(F)c(Cl)c3)n2)ccc1O | 2.29% (active) |  | -25.9% (active) | 2.03% (active) | 2.15% (active) | 0.0776% (active) | 2.06% (active) | 9.75% (active)
4 | C(=Nc1ccc(-c2ccc(N=Cc3ccccc3)cc2)cc1)c1ccccc1 | 107% | 97.5% | 107% | 106% | 100% | 107% |  | 110%
5 | CCN(CC)c1ccc2c(cc1=O)[C@@H](NC(C)=O)CCc1cc(OC)c(OC)c(OC)c1-2 | 82.2% | 1.73% (active) | -43.9% (active) | 23.3% | 3.75% (active) | 5.97% (active) |  | 22.9%
6 | CC(C)(C)OC(=O)N1CCCN(CCNc2nccc(-c3c(-c4cccc(O)c4)nc4sccn34)n2)S1(=O)=O | 86.6% |  | 54.1% | 131% | 81.7% | 111% | 97.8% | 108%
7 | COc1ccccc1CNCCCN1C(=O)c2ccc3c4c(ccc(c24)C1=O)C(=O)N(CCCCNCCCN)C3=O | -45.4% (active) | 58% | -70% (active) | -25% (active) | -11% (active) | 10.7% |  | 
8 | COc1ccc(C2NC(=O)c3cc4c(cc3N2)OCO4)cc1 (stereo unspecified) | 65.5% |  | -41.6% (active) | 24.1% | 14.1% | 9.55% (active) | 18.2% | 9.52% (active)
9 | COc1cccc(/C=N\Nc2ccc([N+](=O)[O-])cn2)c1O | 30.1% | 71.8% | 54.3% | 38% |  | 78.4% |  | 82.2%
10 | COc1cc2ccc(C(C)=O)cc2cc1OC | 93.1% | 90.8% |  | 98.5% | 103% | 105% | 97.9% | 
11 | Nc1c(C(=O)Nc2ccccc2)sc2nc3c(cc12)C(=O)CCC3 | 47.1% | 65.7% | -5.95% (active) | 27.2% | 23.6% | 19.9% |  | 21.9%
12 | C/C(=N\Nc1ccc([N+](=O)[O-])cn1)c1ccc(N)cc1 | 103% | 100% | 96.5% | 112% |  | 95.5% |  | 102%
13 | Cc1c(C(=O)CCl)c(=O)n(-c2ccccc2)n1C | 34.3% | 61.2% | 40% | 36.6% | 32% | 88.7% |  | 85.9%
14 | Cc1nc(N)nc2c1CCC(Nc1ccccc1)S2 (stereo unspecified) | 101% |  | 101% | 102% | 97% | 110% | 104% | 104%
15 | COc1ccc(-n2nc(C(=O)Nc3ccc(F)cc3)nc2-c2cc(OC)c(OC)c(OC)c2)cc1 | 75.3% | 73% |  | 96.6% | 80.9% | 96% |  | 
16 | CCOC(OCC)c1cnc2nc(NC(C)=O)[nH]c(=O)c2n1 | 99.9% | 112% | 105% | 103% | 102% | 108% |  | 107%
17 | c1cc2c(cc1-c1cnc3nonc3n1)OCO2 | 57.7% |  | 103% | 83% | 102% | 74.8% | 49.5% | 107%
18 | S=C(Cc1ccccc1)N1CCN(c2ccccc2Cl)CC1 | 94.4% | 96.6% | 104% | 103% | 88.2% | 94.5% |  | 101%

Row | Structure (SMILES) | growth (T-47D breast) | growth (BT-549 breast) | growth (MDA-MB-435 melanoma) | growth (SW-620 colon) | growth (HCT-116 colon) | growth (KM12 colon) | growth (MCF7 breast) | growth (HCC-2998 colon)
19 | CC(C)CC(=O)C(CCc1ccccn1)C(C)C (stereo unspecified) | 96.3% |  | 104% | 104% | 105% | 113% | 104% | 106%
20 | O=S(=O)(Nc1ccc2ccccc2c1)N1CCCCC1 | 50.3% |  | -0.27% (active) | 41% | 55% | 39.7% | 49% | 45.3%
21 | CC(=O)C1CCC2C3CC(C)=C4CC(O)CCC4(C)C3CCC12C (stereo unspecified) |  | 100% | 109% | 118% | 90.7% | 109% | 100% | 98.8%
22 | CC(C)(C)c1ccc(C(=O)Nc2sc3cc(O)ccc3c2C(N)=O)cc1 | 61.5% |  | 83.9% | 53.6% | 74% | 34.6% |  | 88.2%
23 | CCCNCCC(C)=O | 98.7% |  | 94.7% | 97.6% |  | 112% | 106% | 99.6%
24 | O=C(/C=C/c1ccc(F)cc1)N1CCN(C(=O)/C=C/c2ccc(C(F)(F)F)cc2)CC1 | 113% |  | 104% | 106% | 98% | 108% | 98.2% | 102%
25 | CN(C)CCNC(=O)n1cc(-c2ccncc2)c(-c2cc(O)cc(Cl)c2)n1 | 106% |  | 51.1% | 109% |  | 106% | 102% | 119%
26 | ClCc1c(Cl)c(Cl)c(Cl)c(CCl)c1Cl | -71.5% (active) |  | 52.2% | -82.2% (active) | -76.8% (active) | 24.8% | -4.94% (active) | 88.6%
27 | COc1cc(C2C(C#N)=C(N)Oc3cc4c(cc32)OCO4)cc2c1OCO2 (stereo unspecified) | 53.7% |  | -50.6% (active) | 29% | 11% | 10.9% | 16.6% | 14.7%
28 | COc1cc(OC)c(Cl)cc1N | 98.8% |  | 98.2% | 102% | 106% | 107% | 95.5% | 106%
29 | CC1OC(n2c3ccccc3c3c4c(c5c6ccccc6[nH]c5c32)C(=O)N(CCN[C@H]2CCC[C@@H]2N)C4=O)CC(O)C1O (stereo partly specified) | 29% |  | 29.2% | 17.4% | 24.6% | 20.2% |  | 17%
30 | COc1cc(OC)cc(-c2ccc(-c3ccc(C(=N)N)s3)s2)c1 | -70.2% (active) |  | -81.9% (active) | -69.2% (active) |  | -73.3% (active) | -72.8% (active) | -71.7% (active)
31 | CCOC(=O)Cn1c(-c2nonc2NC(=O)c2ccccc2F)nc2ccccc21 | 75.6% |  | 49.3% | 38.5% | 22.9% | 41.1% |  | 33.3%
32 | CC1=CC(=O)OC1C/C=C(\C)CCC1[C@@]2(C)CCC[C@@](C)(C(=O)O)C2CC[C@@]1(C)O (stereo partly specified) | 87.3% |  | 16.7% | 32.4% | 27.9% | 26.4% | 28.8% | 44%
33 | O=C1OCC2=C1C(c1ccccc1)c1cc3c(cc1N2CCO)OCO3 (stereo unspecified) | 1.16% (active) |  | 2.96% (active) | 23.6% | 7.22% (active) | 23.3% | -11.1% (active) | 24.5%
34 | N=C(N)c1ccc(-c2ccc(-c3cccs3)s2)cc1F | -63.7% (active) |  | -81.5% (active) | -62.8% (active) | -47.2% (active) | -76.8% (active) | -68.5% (active) | -81.2% (active)
35 | O=C(CCl)Nc1cc(O)c2c(c1)C(=O)c1cccc(O)c1C2=O | -76.4% (active) |  | 13.5% | -73.8% (active) | -33.9% (active) | -45.8% (active) | -49.6% (active) | -42.3% (active)
